Drawing on PubChem BioAssay (Tox21), this text covers Potency for 8 molecules.

The structures appear in SMILES notation. Where “and” joins values, the source holds several entries; their conditions need not be identical. Identical values can stand only once. Unmarked numbers belong to inactive results. Results filed as inconclusive are left out. Calls of active or inactive are those of the source. Unless noted, the call rests on the fitted dose curve; in most records, active means well fitted curve in the direction sought with a large enough effect in the repeat runs; inconclusive means weak or mixed curves; inactive means no such curve, though single readings can be large; an effect the other way counts as inactive or inconclusive.

Experiment [1] can be described thus: A CellTox Green Cytotoxicity Assay to monitor cytotoxicity in HepG2 cells - 0 hour (AID 1224882). Further: nearly all actives have a fitted effect of over 35% in size. Further: potency means the concentration at half of the fitted maximal effect. The method in brief: (§1)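 Real-time, homogeneous cytotoxicity readout: dead-cell DNA staining by CellTox Green in HepG2 monolayers, fluorescence measured at timed intervals up to 40 h of continuous compound exposure.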
Experiment [2] is described as follows: A CellTox Green Cytotoxicity Assay to monitor cytotoxicity in HepG2 cells - 32 hour (AID 1224883). Further: nearly all actives have a fitted effect of over 50% in size. Further: potency means the concentration at half of the fitted maximal effect. The method in brief: as §1
A short description of experiment [3]: A CellTox Green Cytotoxicity Assay to monitor cytotoxicity in HEK293 cells - 8 hour (AID 1224884). Further: nearly all actives have a fitted effect of over 35% in size. Further: potency means the concentration at half of the fitted maximal effect. The method in brief:
(§2)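 Cytotoxicity was tracked continuously in HEK293 cells by a DNA-binding dye excluded from viable cells. Compounds were transferred in DMSO 5 h after seeding; fluorescence was recorded at intervals up to 40 h.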

Experiment [4] is described as follows: qHTS RealTime-Glo MT Cell Viability Assay in HepG2 cells - 16 hour (AID 1224885). Further: nearly all actives have a fitted effect of over 50% in size. Further: potency means the concentration at half of the fitted maximal effect. The method in brief: (§3)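 Cells + NanoLuc/prosubstrate dispensed (600 cells/well) → 5 h at 37 C/5% CO2 → compounds in DMSO transferred → 40 h incubation at 37 C, luminescence read at 0, 8, 16, 24, 32, 40 h.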
A general note: qHTS replaces the single test concentration by a dilution series.

Experiment [5] in a line: qHTS RealTime-Glo MT Cell Viability Assay in HEK293 cells - 24 hour (AID 1224886). Further: nearly all actives have a fitted effect of over 50% in size. Further: potency means the concentration at half of the fitted maximal effect. The method in brief:
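Tox21 10K qHTS, HEK293, 600 cells/well, RealTime-Glo reagent co-dispensed with cells; 5 h preincubation, compound by pintool, 37 C, luminescence at 0–40 h.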

A short description of experiment [6]: qHTS RealTime-Glo MT Cell Viability Assay in HEK293 cells - 8 hour (AID 1224887). Further: nearly all actives have a fitted effect of over 50% in size. Further: potency means the concentration at half of the fitted maximal effect. The method in brief:
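Nonlytic bioluminescent viability monitoring. HEK293 at 600 cells/well with reagent; 5 h settle; compound transfer by pintool; plates held at 37 C and read at set time points.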

The nature of experiment [7]: A CellTox Green Cytotoxicity Assay to monitor cytotoxicity in HEK293 cells - 16 hour (AID 1224888). Further: nearly all actives have a fitted effect of over 35% in size. Further: potency means the concentration at half of the fitted maximal effect. The method in brief:
as §2

Experiment [8] in a line: qHTS RealTime-Glo MT Cell Viability Assay in HepG2 cells - 0 hour (AID 1224889). Further: nearly all actives have a fitted effect of over 50% in size. The method in brief: as §3
Experiment [9] in a line: qHTS assay to identify small molecule antagonists of the estrogen receptor alpha (ER-alpha) signaling pathway using the BG1 cell line in the presence of 0.1 nM 17-beta-estradiol - cell viability counter screen (AID 1259241). Further: nearly all actives have a fitted effect of over 40% in size. The method in brief:
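In this screen, hormone-deprived VM7Luc4E2 cells were seeded at 4,000 per well, dosed with compound and 0.1 nM estradiol final, and incubated 22 hr at 37C and 5% CO2; fluorogenic live-cell protease signal reported viability.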

Experiment [10] is described as follows: qHTS assay to identify small molecule antagonists of the androgen receptor (AR) signaling pathway using the MDA cell line in the presence of 0.5 nM R1881 - cell viability counter screen (AID 1259242). Further: nearly all actives have a fitted effect of over 45% in size. The method in brief:
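Cytotoxicity toward MDA-kb2 cells is measured by CellTiter-Fluor live-cell protease fluorescence after 16 hr compound exposure at 37C in the presence of 0.5 nM R1881 stimulator.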

Experiment [11] addresses Estrogen receptor (Homo sapiens) (UniProt P03372). Description: qHTS assay to identify small molecule antagonists of the estrogen receptor alpha (ER-alpha) signaling pathway using the BG1 cell line in the presence of 0.1 nM 17-beta-estradiol (AID 1259244). Further: nearly all actives have a fitted effect of over 50% in size. Further: potency means the concentration at half of the fitted maximal effect. The method in brief: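 After 5 days in hormone-depleted medium (charcoal-stripped serum, no phenol red), VM7Luc4E2 cells were seeded, incubated 24 h, then co-treated with compound and 0.1 nM (final) estradiol for 22 h before luminescence detection.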

Experiment [12] in a line: qHTS assay to identify small molecule HDAC inhibitors (AID 1259364). Further: nearly all actives have a fitted effect of over 45% in size. Further: potency means the concentration at half of the fitted maximal effect. The method in brief: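 Homogeneous cell-based luminescent assay of endogenous class I/II HDAC activity; HCT-116 cells, 2 h compound exposure, 30 min HDAC-Glo development at RT.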
Experiment [13] is described as follows: qHTS assay to identify small molecule HDAC inhibitors - cell viability counter screen (AID 1259365). The method in brief:
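Measured quantity is CellTiter-Glo luminescence from wild-type HCT-116 cells after compound incubation of 2hr at 37C, 5% CO2; reagent developed 30min at room temperature.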

Experiment [14] can be described thus: qHTS assay to identify small molecule agonists of the sonic hedgehog signaling (Shh) pathway - cell viability counter screen (AID 1259366). Further: nearly all actives have a fitted effect of over 50% in size. Further: potency means the concentration at half of the fitted maximal effect. The method in brief: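 In quantitative high-throughput format, 3T3 Gli1-Luc cells were exposed to compounds for 24hr and multiplexed for viability using CellTiter-Fluor, incubated 1hr at 37C before the fluorescence read.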

A short description of experiment [15]: qHTS assay to identify small molecule antagonists of the sonic hedgehog signaling (Shh) pathway - cell viability counter screen (AID 1259367). Further: nearly all actives have a fitted effect of over 55% in size. Further: potency means the concentration at half of the fitted maximal effect. The method in brief: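 After a 4 hr settling period, 3T3 Gli1-Luc cells were treated with DMSO-dissolved chemicals and conditioned medium, kept 24 hr at 37C in 5% CO2, and assayed for viability by CellTiter-Fluor fluorescence following 1 hr reagent incubation.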

Experiment [16] in a line: qHTS assay to identify small molecule agonists of the sonic hedgehog signaling (Shh) pathway (AID 1259368; calls by dose curve;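 further: NIH/3T3-derived 3T3Gli1-Luc cells carrying a stable Gli1-driven firefly luciferase reporter; series mostly up to about 92 µM; nearly all actives have a fitted effect of over 15% in size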). The method in brief: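 Steps: seed 3T3 Gli1-Luc cells, incubate 4 hr at 37 C, pin-transfer compounds in DMSO alongside a positive control, incubate 24 hr, add luciferase detection reagent, wait 30 min at room temperature, read luminescence.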
Experiment [17] in a line: qHTS assay to identify small molecule antagonists of the sonic hedgehog signaling (Shh) pathway (AID 1259369; calls by dose curve; further: nearly all actives have a fitted effect of over 45% in size; further: potency means the concentration at half of the fitted maximal effect). The method in brief:
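Inhibition of Shh signalling is measured as reduced Gli1-response-element firefly luciferase output in an NIH/3T3-derived stable reporter clone stimulated with conditioned medium for 24hr.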

A short description of experiment [18]: A CellTox Green Cytotoxicity Assay to monitor cytotoxicity in HepG2 cells - 8 hour (AID 1224890). Further: nearly all actives have a fitted effect of over 45% in size. Further: potency means the concentration at half of the fitted maximal effect. The method in brief:
as §1

For experiment [19], the target named is Androgen receptor (Homo sapiens) (UniProt P10275). As to the kind of experiment: qHTS assay to identify small molecule antagonists of the androgen receptor (AR) signaling pathway using the MDA cell line in the presence of 0.5 nM R1881 (AID 1259243). Further: nearly all actives have a fitted effect of over 50% in size. The method in brief: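 Steps: seed MDA-kb2 cells, incubate 5 hr at 37C; pin-transfer compounds in DMSO; add R1881 to 0.5 nM final; incubate 16 hr; add ONE-Glo, wait 30 min at room temperature; read luminescence.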
Chain of Androgen receptor (Homo sapiens) (P10275 whole entry, looked up): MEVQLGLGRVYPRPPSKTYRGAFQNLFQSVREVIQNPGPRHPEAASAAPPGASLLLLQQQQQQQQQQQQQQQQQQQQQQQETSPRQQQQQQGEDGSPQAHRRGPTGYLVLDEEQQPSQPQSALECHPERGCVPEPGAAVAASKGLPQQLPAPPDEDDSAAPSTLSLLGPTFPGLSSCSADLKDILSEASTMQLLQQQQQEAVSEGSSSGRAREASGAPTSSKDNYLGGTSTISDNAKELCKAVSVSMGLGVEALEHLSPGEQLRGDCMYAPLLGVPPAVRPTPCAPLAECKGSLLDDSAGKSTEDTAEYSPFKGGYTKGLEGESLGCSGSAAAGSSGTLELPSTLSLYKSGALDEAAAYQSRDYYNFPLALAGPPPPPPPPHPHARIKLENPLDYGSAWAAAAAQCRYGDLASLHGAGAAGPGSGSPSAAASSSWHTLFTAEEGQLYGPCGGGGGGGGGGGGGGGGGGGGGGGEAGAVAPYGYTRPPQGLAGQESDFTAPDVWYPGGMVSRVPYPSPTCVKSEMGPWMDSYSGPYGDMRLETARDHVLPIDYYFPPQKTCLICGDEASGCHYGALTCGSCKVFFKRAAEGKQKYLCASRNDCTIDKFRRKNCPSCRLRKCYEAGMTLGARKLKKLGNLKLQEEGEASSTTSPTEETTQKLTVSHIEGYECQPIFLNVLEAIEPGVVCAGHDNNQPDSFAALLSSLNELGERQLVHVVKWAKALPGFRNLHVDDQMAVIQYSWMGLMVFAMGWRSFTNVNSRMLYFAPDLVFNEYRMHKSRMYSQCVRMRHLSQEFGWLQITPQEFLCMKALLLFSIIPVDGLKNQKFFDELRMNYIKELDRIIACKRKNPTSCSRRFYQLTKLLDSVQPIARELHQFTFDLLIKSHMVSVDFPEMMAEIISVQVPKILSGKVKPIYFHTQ

Chain of Estrogen receptor (Homo sapiens) (P03372 whole entry, looked up): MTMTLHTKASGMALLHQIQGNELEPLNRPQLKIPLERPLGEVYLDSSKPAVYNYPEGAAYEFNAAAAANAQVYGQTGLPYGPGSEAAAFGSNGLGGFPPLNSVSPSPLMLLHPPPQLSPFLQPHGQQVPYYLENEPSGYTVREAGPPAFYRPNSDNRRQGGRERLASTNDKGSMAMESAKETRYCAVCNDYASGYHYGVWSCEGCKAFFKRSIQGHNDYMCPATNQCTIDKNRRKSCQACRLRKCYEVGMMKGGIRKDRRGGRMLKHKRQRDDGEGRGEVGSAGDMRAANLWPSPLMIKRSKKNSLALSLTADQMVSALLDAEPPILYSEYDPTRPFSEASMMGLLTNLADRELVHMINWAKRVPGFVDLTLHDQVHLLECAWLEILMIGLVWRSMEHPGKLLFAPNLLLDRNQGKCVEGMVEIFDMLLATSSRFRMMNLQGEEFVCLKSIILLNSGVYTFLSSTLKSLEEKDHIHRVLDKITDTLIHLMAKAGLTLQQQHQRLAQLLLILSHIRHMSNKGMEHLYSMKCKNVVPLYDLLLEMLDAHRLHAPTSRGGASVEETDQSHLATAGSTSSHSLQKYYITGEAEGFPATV

As to `COC(=O)CC#N`, the Potency entry in experiment [1], in experiment [2], in experiment [3], in experiment [4], in experiment [5] and in experiment [6] was “inactive” throughout. The Potency entry in [7], in [8], in experiment [9], in [10], in [11] and in experiment [12] was “inactive” throughout. The Potency entry in [13], in experiment [14], in [15], in [16] and in experiment [17] was “inactive” each time.

As for `CN(C)CCOC(c1ccccc1)c1ccccc1` (tested in a mixture with another compound), the Potency entry in experiment [1], in experiment [2], in [3], in experiment [4], in [5] and in [6] was “inactive” in each case. Moreover, the Potency entry in experiment [7], in experiment [8], in [18], in [10], in [19] and in experiment [13] was “inactive” in each case. Further, the Potency result in [14] and in experiment [16] was “inactive” each time. For the same molecule, the results for the Potency in experiment [15] and in experiment [17] were 61.6 µM (active) and 24.5 µM (active), respectively.

Take `NCCCCCCNCCCCCCN`: the Potency result in experiment [1], in [2], in experiment [3], in experiment [4], in experiment [5] and in experiment [6] was “inactive” in each case. Also, the Potency entry in experiment [7], in [8], in [18], in [10], in experiment [11] and in experiment [12] was “inactive” each time. The Potency result in experiment [13] and in experiment [16] was “inactive” in each case.

On to `C=CC/C=C/C/C=C/C/C=C/C`, for which the Potency entry in experiment [1], in experiment [2], in experiment [3], in [4], in [5] and in experiment [6] was “inactive” each time. Also, the Potency entry in experiment [7], in experiment [8], in experiment [9], in [19], in experiment [11] and in experiment [12] was “inactive” in each case. The Potency entry in [13], in [14] and in experiment [16] was “inactive” in each case.

For the molecule `CCCCCCCC(=O)OCC`, the Potency entry in experiment [1], in experiment [2], in experiment [3], in experiment [4], in experiment [5] and in experiment [6] was “inactive” in each case. The Potency result in experiment [7], in experiment [8], in experiment [18], in experiment [19], in experiment [11] and in experiment [12] was “inactive” throughout. The Potency entry in experiment [13], in experiment [14], in experiment [16] and in experiment [17] was “inactive” in each case.

For the molecule `N#CSCSc1nc2ccccc2s1`, the Potency entry in experiment [1], in experiment [3], in [7], in [8], in experiment [9] and in [19] was “inactive” in each case. For the same molecule, the Potency result in [13] and in [16] was “inactive” each time. Moreover, the Potency in experiment [2] was 24.5 µM (active); in experiment [4] it was 43.6 µM (active); in [5] it was 15.5 µM (active); in experiment [6], 21.9 µM (active); in experiment [12], 19.3 µM (active); in [14] it was 10.9 µM (active). The values for the Potency in experiment [15] and in experiment [17] were 24.3 µM (active) and 1.93 µM (active), respectively.

Regarding `CCCCCCCCCCCCOC(=O)c1cc(O)c(O)c(O)c1`, the Potency entry in [1], in [8], in experiment [12] and in [13] was “inactive” each time. Further, the Potency is 48.8 µM (active) and 54.9 µM (active) in experiment [2]; 54.7 µM (active) in experiment [3]; 48.8 µM (active) and 49 µM (active) in experiment [4]; 4.35 µM (active) and 3.89 µM (active) in experiment [5]; 7.73 µM (active) and 6.17 µM (active) in experiment [6]; 54.7 µM (active) and 43.6 µM (active) in experiment [7]. The Potency was 48.8 µM (active) and 21.9 µM (active) in experiment [18]; 30.5 µM (active) and 34.4 µM (active) in experiment [11]; 34.2 µM (active) and 6.11 µM (active) in experiment [15]; 1.21 µM (active) and 2.17 µM (active) in [17].

As for `COC(=O)[C@]1(C)CCC[C@@]2(C)[C@H]1CC=C1C=C(C(C)C)CC[C@@H]12`, the Potency is 24.5 µM (active) in experiment [1]; 24.5 µM (active) in [2]; 38.9 µM (active) in experiment [3]; 38.9 µM (active) in experiment [7]; 38.9 µM (active) in experiment [18]. Further, the Potency entry in [4], in experiment [5], in experiment [6], in experiment [8], in experiment [10] and in [12] was “inactive” in each case. The Potency entry in [13], in experiment [14], in [15] and in experiment [16] was “inactive” throughout.
